Source: PubChem BioAssay (several laboratories)
PABP FP inh: blocks human PABP binding to poly(A) RNA | 290,000 compounds, 1% hits | P11940 | calls only at 35 µM | AID 2014 | fluorescence polarization;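 also: calls also rest on retests at 20 µM and on dose response follow-up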
AI-2 QS mod: modulators of Vibrio harveyi AI-2 quorum sensing system | AID 2094 | Vibrio harveyi JMH597 AI-2 luminescence/OD600 ratio, 9 h; stronger effect = lower value; strain lacks LuxN and CqsS sensors; 0 = neutral-control median | 300,000 compounds, 0.4% hits | activity change, % at 7.5 µM; in the data active = activity change below about -75%, passing the limit was not always enough; inconclusive = no clear call, values can overlap the other calls;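 also: luminescence divided by OD600 gain over 9 h not by final OD600 alone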
PABP1 MLLE inh: blocks PAM2 peptide binding to the PABP1 MLLE domain; inhibition, % at 20 µM; 360,000 compounds, 0.36% hits; GST-MLLE / FITC-PAM2 fluorescence polarization; P11940; in the data active = inhibition above about 35%, passing the limit was not always enough;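 also: plate controls were DMSO wells with GST-MLLE for no effect and wells lacking GST-MLLE protein for full effect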
eIF4H inh: inhibitors of RNA binding by human eIF4H; 290,000 compounds, 0.94% hits; inhibition, % at 35 µM; Q15056; eIF4H fluorescence polarization binding assay; AID 2012;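 also: calls also rest on retests at 20 µM and on dose response follow-up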
PHOSPHO1 block: inhibitors of human PHOSPHO1 phosphatase. Q8TCT1. recombinant PHOSPHO1, absorbance phosphatase assay. inhibition, % at 13.3 µM. 290,000 compounds, 1.1% hits. AID 1565; in the data active = inhibition above about 60%
Target sequence (Q8TCT1 whole entry, looked up): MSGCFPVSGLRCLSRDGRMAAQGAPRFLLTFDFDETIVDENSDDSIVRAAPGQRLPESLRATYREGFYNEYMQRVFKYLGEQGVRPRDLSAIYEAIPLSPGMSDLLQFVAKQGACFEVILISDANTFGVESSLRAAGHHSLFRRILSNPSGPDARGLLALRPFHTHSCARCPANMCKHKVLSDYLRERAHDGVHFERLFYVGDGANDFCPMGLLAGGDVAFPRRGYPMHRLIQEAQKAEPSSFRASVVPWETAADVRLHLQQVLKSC
ABCB6 inh 2: inhibitors of human ABC transporter ABCB6; K562-ABCB6 porphyrin accumulation, flow cytometry, 1 h; stronger effect = lower value; Q9NP58; fluorescence ratio to DMSO, % at 10 µM; 360,000 compounds, 0.19% hits;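 active = fluorescence ratio to DMSO below 75%, the collection mean minus 3 SD; inconclusive = too few cells collected in the well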;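 also: signal is porphyrin accumulated inside mitochondria; 100% equals median channel fluorescence of DMSO control wells; lower ratio means ABCB6 inhibition with less porphyrin fluorescence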
Active calls of the source: *; i = inactive; ? = inconclusive; / = not tested or not shown; + = active, no number. Only some compounds are listed: those with a hit (about 2.6% of all), similar ones and a draw of the others. Unless noted, no rule for the calls is given here.

SMILES | PABP FP inh | AI-2 QS mod | PABP1 MLLE inh | eIF4H inh | PHOSPHO1 block | ABCB6 inh 2
Cc1ccc2c(c1)-c1c(ssc1=S)C(C)(C)N2C(=O)CSc1nncn1C | + | 7 | 25 | 2.4* | -21 | 104
O=C(Cn1cnc2ccccc2c1=O)N/N=C/c1ccc(Br)cc1 | i | -14 | -2 | -4 | 32 | 97
COc1ccc(-c2coc3c(C(=O)Nc4cccc(NS(C)(=O)=O)c4)cccc23)c(C)c1 | / | / | 3 | / | / | 92
CCOC(=O)CNC(c1ccccc1)c1cc(Br)ccc1NC(=O)OCC (stereo not given) | + | 7 | 0 | 104* | 24 | 95
Nn1cc(-c2ccccc2)nc1SCC(=O)NCCN1C(=O)CSC1=O | i | 10 | 27 | 5 | 82* | 99
O=C(NC(=S)Nc1ccccc1N1CCCC1)c1ccco1 | ? | 7 | 87 | ? | -57 | 99
COc1ccccc1OCCC(=O)O | + | 8 | -4 | + | -2 | 102
COC(=O)c1ccc(NC(=O)CN2CCOCC2)cc1 | i | 15 | 6 | -2 | 74* | 97
COc1cccc(-c2nnc(-c3ccc(C)o3)o2)c1 | i | 23 | 10 | 31 | -4 | 96
S=c1[nH]c(-c2ccccc2)cn1-c1ccccc1 | i | 10 | 17 | -1 | 20 | 100
CC1=NN(C(N)=S)C(=O)C1N=Nc1ccccc1C(=O)O (stereo not given) | i | 21 | 8 | 3 | 62* | 100
O=C1CCC(=O)N1c1ccc(CSc2nc3ccccc3[nH]2)cc1 | i | 6 | 28 | -2 | 35 | 92
CCCS(=O)(=O)NC(=O)C1(C)CCN(C(=O)c2ccnc(Cl)c2)C1 (stereo not given) | / | / | 2 | / | / | 102
CCCNC(=O)C1(C)CCN(C(=O)c2cc(C(C)(C)C)nn2C)C1 (stereo not given) | / | / | 22 | / | / | 93
CCCCn1c(N)c(N(Cc2ccccc2OC)C(=O)C(C)Oc2ccc(Cl)cc2)c(=O)[nH]c1=O (stereo not given) | i | 10 | -6 | -8 | 63* | 96
COc1ccc(Cn2nnnc2CN(Cc2cc3ccc(C)cc3[nH]c2=O)C2CCCC2)cc1 | i | 6 | -11 | -14 | -28 | 92
CNc1ccc(-c2cccc([N+](=O)[O-])c2)cn1 | / | / | -3 | / | / | 94
CCCC[n+]1c(C)sc2cc(OC)ccc21 | + | 22 | -34 | -4 | -45 | 99
COC(=O)c1sc2nc(CSc3ccc(Br)cc3)[nH]c(=O)c2c1C | + | 9 | -39 | 51* | 2 | 101
C[C@@H]1CN([C@@H](C)CO)S(=O)(=O)c2ccc(Br)cc2O[C@@H]1CN(C)C(=O)NC1CCCCC1 | / | / | 1 | / | / | 101
COc1cc(NC(=O)Cn2cnc3c(nc4n3CCCCC4)c2=O)cc(OC)c1OC | i | 12 | 6 | -2 | 75* | 98
COc1ccccc1N1CCN(C(=O)CSc2nc3ccccc3[nH]2)CC1 | i | -7 | -77 | -4 | 26 | 103
COC(=O)N1CCCCC1c1cc(C(=O)Nc2ccc(OC)cc2C)no1 (stereo not given) | / | / | 2 | / | / | 98
COc1ccc(-n2cc(-c3ccc(Cl)cc3)[nH]c2=S)cc1 | i | 11 | 3 | -4 | 60* | 92
CC(C)(C)n1nnnc1C(c1ccccc1)N1CCN(c2ccc(C(F)(F)F)cn2)CC1 (stereo not given) | / | / | / | / | / | 101
SMILES | PABP FP inh | AI-2 QS mod | PABP1 MLLE inh | eIF4H inh | PHOSPHO1 block | ABCB6 inh 2
Cc1oc(-c2ccccc2F)nc1CSCC(=O)NC1CCC(C)CC1 (stereo not given) | i | 10 | 3 | -12 | 29 | 93
[O-][N+](=Cc1ccccc1)c1ccc(Cl)cc1 | / | / | 10 | / | / | 100
O=C(N/N=C/c1ccc([N+](=O)[O-])o1)c1cn2ccc3ccccc3c2n1 | + | 21 | -2 | 82* | 27 | 132
CCCCCCCCS(=O)c1sc2nc(C)cc(C)c2c1N (stereo not given) | i | 18 | 10 | -9 | 94* | 93
O=c1[nH]ncn1-c1cccc(C(F)(F)F)c1 | i | -2 | 0 | 59* | 24 | 96
CN1CCc2c(sc3c2C(=O)NC(c2ccccn2)N3)C1 (stereo not given) | ? | 11 | 51 | ? | 11 | 107
O=C(O)c1cnn2c(C(F)(F)F)cc(-c3ccco3)nc12 | + | 34 | 6 | 78* | 13 | 96
CC(C)(C)c1ccc(-c2n[nH]c(=S)n2C2CCCC2)cc1 | i | / | -5 | -3 | 91* | 96
CCCCc1c(C)nc(N2CCCC2)[nH]c1=O | i | 14 | 1 | 65* | -10 | 96
O=C(Cc1ccccc1)Nc1ccc(S(=O)(=O)N2CCCC2)cc1 | i | -60 | -2 | -12 | 22 | 100
CCCN(C(=O)c1cc2c(s1)CCC2)c1c(N)n(Cc2ccccc2)c(=O)[nH]c1=O | + | 13 | -5 | 96* | 15 | 96
COc1ccccc1/C=C/CN1CCC(n2nccc2NC(=O)C2CC2)CC1 | i | 12 | 14 | 0 | 63* | 103
CCN(CCO)c1nc(SC)nc2c1sc1nc(-c3ccco3)c3c(c12)CCC3 | + | 15 | 21 | 85* | -1 | 99
O=C(c1cccn2c(=O)c3cc4ccccc4cc3nc12)N1CCN(c2ccccc2)CC1 | i | 10 | / | 13 | 100* | /
COc1ccccc1Cc1c(-c2cccc(Br)c2)nc2ccc(Cl)cn12 | / | / | -34 | / | / | 99
CCN(CC(=O)Nc1c(F)cccc1F)C(=O)Cc1ccc2c(c1)CCC2 | / | 23 | 41* | / | / | 93
CC(C)(C)n1cc(S(=O)(=O)c2ccccc2)[nH]c1=O | + | -8 | 4 | + | -3 | 97
COC(=O)C(C)N1C(=O)S/C(=C/c2cc(C)n(-c3ccccn3)c2C)C1=O (stereo not given) | + | -1 | -7 | 83* | 15 | 94
CCc1cccc(NS(=O)(=O)c2ccc3c(c2)NC(=O)CC(=O)N3)c1 | i | 0 | 22 | -5 | -1 | 102
CC(C)C[C@@H]1COc2cccc(N3CCC[C@H]3CO)c2S(=O)(=O)N1 | / | / | / | / | / | 92
Cc1cccc(N2C(=O)CC(Sc3ccccc3C(=O)O)C2=O)c1 (stereo not given) | i | 1 | 24 | -2 | -11 | 102
COc1ccc(NC(=O)c2cc(-c3cc(F)ccc3OCC3CCCO3)n[nH]2)c(C)c1 (stereo not given) | / | / | 0 | / | / | 88
